These results are taken from PubChem BioAssay (Tox21).

Inconclusive results are not listed. Unmarked numbers belong to inactive results. The source made the active and inactive calls. Unless noted, calls come from the whole dose curve; as a rule, active = well fitted curve in the direction sought with a large enough effect in the repeat runs; inconclusive = weak or mixed curves; inactive = no such curve, though single readings can be large; an effect the other way counts as inactive or inconclusive.

A short description of assay [1]: qHTS assay to identify small molecule antagonists of the estrogen related receptor (ERR) signaling pathway (AID 1224819; note: potency is the fitted concentration of half-maximal effect; nearly all actives have a fitted effect of over 50% in size). The method in brief:
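Compounds dissolved in DMSO were pin-transferred onto ERR cells that had been plated 6 h earlier, and cells were then incubated 18 h at 37 C; signal was luciferase luminescence via One-Glo.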

The nature of assay [2]: qHTS assay to identify small molecule agonists of the estrogen related receptor (ERR) signaling pathway (AID 1224820). The method in brief: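 Luminescence readout (One-Glo, 30 min RT) from NTP-supplied ERR cell line exposed to compounds for 18 h at 37 C. Cells seeded 2,000 per well and pre-incubated 6 h before pin-tool compound transfer.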
For assay [3], the system named is estrogen-related receptor alpha (ERRalpha) with PGC-1alpha coactivator, human. The assay is described as follows: qHTS assay to identify small molecule antagonists of the estrogen related receptor signaling pathway with the pleiotropic PPARgamma coactivator (PGC) (AID 1224821; calls by dose curve; note: nearly all actives have a fitted effect of over 50% in size; note: potency is the fitted concentration of half-maximal effect). The method in brief:
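PGC/ERR reporter cells; 6 h pre-incubation 37 C/5% CO2; pin-tool compound in DMSO, 18 h 37 C; One-Glo added, 30 min RT; luminescence read. qHTS antagonist mode.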

Assay [4] is described as follows: qHTS assay to identify small molecule agonists of the estrogen related receptor signaling pathway with the pleiotropic PPARgamma coactivator (PGC) (AID 1224823). The method in brief:
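Luminescence readout (One-Glo, 30 min RT) from PGC/ERR cell line treated 18 h at 37 C with pin-tool-delivered DMSO compound solutions; cells plated 6 h before dosing. Quantitative HTS format.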

Assay [5] is described as follows: qHTS assay to identify small molecule antagonists of the estrogen related receptor signaling pathway with the pleiotropic PPARgamma coactivator (PGC) cell viability counter screen (AID 1224822; note: potency is the fitted concentration of half-maximal effect). The method in brief:
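Counter screen for cell viability: PGC/ERR cells, 6 h pre-incubation after plating, 17.5 h compound exposure at 37 C, fluorescence from CellTiter-Fluor after 30 min.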

A short description of assay [6]: qHTS assay to identify small molecule antagonists of the estrogen related receptor (ERR) signaling pathway - cell viability counter screen (AID 1224818). Note: series mostly up to about 46 µM. A digest of the protocol:
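Compounds dissolved in DMSO were applied to ERR cells seeded at 2,000 per well 6 h earlier. Cell viability followed 17.5 h later via 30-min CellTiter-Fluor fluorescence.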

As for `CC(C)(C)c1cc(C=C(C#N)C#N)cc(C(C)(C)C)c1O`, the results for the Potency in assay [1] and in assay [3] were 0.276 µM (active) and 0.181 µM (active), respectively. In addition, the Potency entry in assay [2] and in assay [4] was “inactive” in each case.

For `O=[N+]([O-])c1cc(O)c(O)c([N+](=O)[O-])c1`, the Potency entry in assay [2], in assay [3], in assay [5] and in assay [4] was “inactive” in each case.

Regarding `O=C(NC1CN2CCC1CC2)c1cc2ccoc2cn1` (stereo not drawn), the Potency entry in assay [6] and in assay [5] was “inactive” each time.

Turning to `O=S1(=O)N(CCN2CC=C(c3c[nH]c4cc(F)ccc34)CC2)c2cccc3c2N1CCC3`, the Potency in assay [1] is 16.2 µM (active); in assay [3], 23.7 µM (active). Also, the Potency result in assay [2] and in assay [4] was “inactive” throughout.

Turning to `CC1(C(=O)O)C2CCC(O2)C1(C)C(=O)O` (stereo not drawn), the Potency entry in assay [2] and in assay [3] was “inactive” in each case.

In the case of `Cc1o[nH]c(=O)c1CC(N)C(=O)O` (stereo not drawn), the Potency result in assay [6] and in assay [5] was “inactive” in each case.

With `C/C=C(/C)C(=O)O[C@H]1C(C)=C2[C@H]([C@@H]1OC(=O)CCCCCCC)[C@@](C)(OC(C)=O)C[C@H](OC(=O)CCC)[C@@]1(O)[C@H]2OC(=O)[C@@]1(C)O`, the Potency is 0.246 µM (active) in assay [1] and 8.1 µM (active) in assay [5]. The Potency result in assay [2] and in assay [4] was “inactive” throughout.

With `Cc1cc([C@@H]2CCCN2C)on1`, the Potency result in assay [6], in assay [3], in assay [5] and in assay [4] was “inactive” throughout.

On to `CO[C@H]1CC=C2CCN3CCC4=C(CC(=O)OC4)[C@]23C1`, for which the Potency entry in assay [6] and in assay [5] was “inactive” each time.
